The source of these data is PubChem BioAssay AID1851 (National Center for Advancing Translational Sciences (NCATS), 2009).

In all, about 16,000 compounds went through this assay and about 5,700 (36%) were called active. Roughly 24% stayed inconclusive and do not appear here. This is one part of the list. Unmarked numbers belong to inactive results. Calls come from the whole dose curve; as a rule, active = well fitted curve in the direction sought with a large enough effect; inconclusive = small, poorly fitted or top-dose-only effect, or effect the other way; inactive = no such curve, though single readings can be large or run the other way.
% is set by controls: 0 for no effect and ±100 for the full control effect.

The target of the assay is Cytochrome P450 1A2 (Homo sapiens) (UniProt P05177). Kind of assay: Cytochrome panel assay with activity outcomes. Particulars: recombinant CYP, pro-luciferin dealkylation, luminescence, p450-cyp1a2; series mostly up to 57.1 µM; activity, negative = inhibition: at the top concentration.
Sequence of Cytochrome P450 1A2 (Homo sapiens) (P05177 whole entry, looked up): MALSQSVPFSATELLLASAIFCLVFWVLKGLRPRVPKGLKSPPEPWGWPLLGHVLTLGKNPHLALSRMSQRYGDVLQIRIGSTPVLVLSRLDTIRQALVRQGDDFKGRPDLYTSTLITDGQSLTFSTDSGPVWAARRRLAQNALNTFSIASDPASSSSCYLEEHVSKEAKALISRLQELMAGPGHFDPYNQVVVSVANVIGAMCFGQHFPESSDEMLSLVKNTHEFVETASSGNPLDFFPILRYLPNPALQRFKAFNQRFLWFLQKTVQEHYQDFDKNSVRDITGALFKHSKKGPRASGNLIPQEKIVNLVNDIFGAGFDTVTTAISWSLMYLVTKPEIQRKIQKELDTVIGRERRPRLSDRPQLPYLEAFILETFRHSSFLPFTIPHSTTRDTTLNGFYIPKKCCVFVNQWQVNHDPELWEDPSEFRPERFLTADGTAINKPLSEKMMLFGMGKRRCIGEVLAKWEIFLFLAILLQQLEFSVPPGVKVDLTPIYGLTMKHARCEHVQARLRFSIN
On to `COc1cc(CNC2CCCC2)cc(Cl)c1OCc1ccccc1Cl`, for which the concentration at half-maximal activity (AC50) (usually the midpoint of the concentration-response curve, whichever way the signal moves) is 0.708 µM (active). Regarding `COc1ccc(Oc2ncc3nc(-c4cccc(C#N)c4)c(=O)n(Cc4cccc(OC)c4)c3n2)cc1`, the “activity, negative = inhibition” value was -8.54%.

Regarding `O=c1cc(-c2ccccc2)[nH]n1-c1ccc([N+](=O)[O-])cc1`, the AC50 was 22.4 µM (active). On the same count and under the same terms, as for `COc1ccc(/C=N/N(C(C)=O)c2nc(-c3ccc(C)cc3)cs2)cc1`, the figure is 1.58 µM (active). On to `Cc1ccc(Nc2nnc(-c3ccc4c(c3)OCO4)o2)c(C)c1`, for which the AC50 is 2.51 µM (active). For `COC(=O)c1c(-c2ccccc2)csc1NC(=O)CSc1ncnc2sc(C)c(C)c12`, the “activity, negative = inhibition” value was -28.3%.

For `Cc1cc(C)n(-c2ccc(F)cc2)c(=O)c1C(=O)O`, the “activity, negative = inhibition” value was 3.85%.

On to `COC(=O)/C=C/CSC1=N/C(=C/c2ccc(-n3cncn3)cc2)C(=O)N1`, for which the AC50 was 1 µM (active). Regarding `Cc1[nH]nc(-c2ccc(O)cc2O)c1-c1ccc(Cl)cc1`, the AC50 was 2.24 µM (active). For `Nc1ccc(-c2sc(N)nc2-c2ccccc2)cc1`, the AC50 was 8.91 µM (active).

`CC(=O)Nc1ccc(S(=O)(=O)NC(CC(=O)NCCCN2CCOCC2)C(C)C)cc1` (centres undefined): the “activity, negative = inhibition” value is 1.91%. On to `CCc1c(C)nc2ncnn2c1NCCc1ccc(OC)cc1`, for which the half-maximal activity concentration (AC50) was 15.8 µM (active). On to `CCn1c(-c2ccccc2Cl)nn(CC(=O)Nc2ccccc2OC)c1=S`, for which the “activity, negative = inhibition” value was -20.3%. Turning to `O=C(N/N=C\c1cn(-c2ccccc2)nc1-c1ccccc1)c1ccc(Br)o1`, the AC50 was 3.55 µM (active). As for `Cc1ccc(NC(=O)NNC(=O)C2CC(c3cccnc3)=NO2)cc1` (centres undefined), the “activity, negative = inhibition” value is -39.7%. With `CCOC(=O)N/N=C\c1ccc([N+](=O)[O-])o1`, the AC50 was 12.6 µM (active).

For `Cc1cc2c(c(=O)o1)[C@@H](O)[C@H]1O[C@@H]1C2=O`, the activity, negative = inhibition was -3.99% [at 11.4 µM].

On to `CO[C@@H]1COC(=O)C/C=C\[C@@H](C)[C@@H]2C=C[C@H](O)[C@@H](COC(=O)CCC[C@H]1C)O2`, for which the activity, negative = inhibition was 1.73% [at 11.4 µM]. On the same count and under the same terms, as for `CSc1nc2n(n1)C(c1cccc(F)c1)C(C(=O)Nc1ccc(C)cc1C)=C(C)N2` (centres undefined), the figure is 1.58%. For the molecule `CCCC1(C(=O)OC)C=C2C(=C(C)C(=O)C2C)CN1` (centres undefined), the “activity, negative = inhibition” value is -20.6%.

In the case of `COCC(=O)N1CCC2(CC1)CN(Cc1ccccc1OC)C2`, the “activity, negative = inhibition” value is 19.2%.

In the case of `Cc1ccc(NC(=O)C2CCN(S(C)(=O)=O)CC2)cc1`, the “activity, negative = inhibition” value was 14.6%. On the same count and under the same terms, as for `Cc1ccc(CSc2nc3c(c(SCC(=O)O)n2)CCCC3)cc1`, the figure is -2.42%. Take `Cc1ccccc1-c1nc(N2CCNCC2)c2ccccc2n1`: the AC50 is 5.01 µM (active). The same measure, in the same setting: as for `O=C(N[C@@H](Cc1ccccc1)C(=O)CCl)OCc1ccccc1`, the figure is 3.16 µM (active); as for `CN(C)Cc1ccccc1-c1cncnc1NC1CC1`, 15.8 µM (active). As for `CC1CCCC(NC(=O)C2CCN(S(=O)(=O)N3CCOCC3)CC2)C1C` (centres undefined), the “activity, negative = inhibition” value was -7.4%. As to `O=C1[C@H]2CCn3c(=O)n(-c4ccccc4)c(=O)n3[C@H]2[C@H](O)[C@H]2O[C@@H]12`, the activity, negative = inhibition was -2.61% [at 11.4 µM]. Take `CC(=O)N1CCC2(CCCN(c3cccc(-c4ccccc4)c3)C2)CC1`: the AC50 was 5.01 µM (active). In the case of `COc1cccc(-c2cncnc2NCCc2c[nH]c3ccc(OC)cc23)c1`, the concentration at half-maximal activity (AC50) was 2 µM (active). As to `COc1ccccc1-c1cc(NCc2cccc(C)c2)ncn1`, the AC50 was 1.58 µM (active). `Nc1c(S(=O)(=O)O)cc(Nc2cccc(S(N)(=O)=O)c2)c2c1C(=O)c1ccccc1C2=O`: the AC50 is 3.98 µM (active). As to `COc1cc(C(=O)Nc2ccc(-c3nnc(-c4ccco4)o3)cc2)cc(OC)c1OC`, the “activity, negative = inhibition” value was 14.3%. With `CCN(C(=S)Nc1ccccc1F)C1CCCCC1`, the AC50 is 15.8 µM (active). Consider `CC1=NN(c2ccc(S(=O)(=O)O)cc2)C(=O)/C1=C\c1ccc(Cl)cc1`, for which the activity, negative = inhibition is -8.89% [at 2.29 µM]. The same measure, in the same setting: as for `CC(=O)O[C@]12CC[N@+]3(C)CCCC[C@@H]3[C-]1Nc1ccccc12`, the figure is -11% [at 11.4 µM]. Regarding `O=C1C2C3c4ccccc4C(c4ccccc43)C2C(=O)N1c1nc(-c2ccccc2)cs1` (centres undefined), the “activity, negative = inhibition” value is -8.29%. Take `COc1ccccc1-c1cc(NCc2cnc(C)cn2)ncn1`: the AC50 was 12.6 µM (active). For `CC1CCc2c(C(=O)Nc3nccs3)csc2C1` (centres undefined), the AC50 is 1 µM (active). Still for that read-out and setting: as for `COCCn1c(=O)cnc2cnc(Nc3ccccc3)nc21`, the figure is 1 µM (active). Regarding `CC[C@@H](c1ccccc1)n1c(=O)n2n(c1=O)[C@H]1[C@H](O)[C@H]3O[C@@H]3/C(=N/OCc3ccccc3)[C@@H]1CC2`, the activity, negative = inhibition was -0.045% [at 11.4 µM].

Consider `C=CCSc1nc(NC)c2sccc2n1`, for which the AC50 was 1 µM (active).

For `COc1ccc2[nH]cc(CCNc3nc(-c4ccc(C(=O)N(C)C)cc4)nc4ccccc34)c2c1`, the concentration at half-maximal activity (AC50) was 15.8 µM (active). Turning to `COCCCNC(=O)c1c(N)n(/N=C/c2ccccn2)c2nc3ccccc3nc12`, the AC50 is 2 µM (active). Turning to `N[C@@H](Cc1ncccn1)C(=O)O`, the activity, negative = inhibition was -7.74% [at 11.4 µM]. On the same count and under the same terms, the value for `O=C(/C=C\c1ccccc1)c1ccccc1O` was -10.2% [at 11.4 µM]. `COC(=O)c1ccc(Oc2nc(N(C)C)nc(N3CCOCC3)n2)cc1`: the concentration at half-maximal activity (AC50) was 3.55 µM (active). As to `CCCOc1ccc(CSC(CC(=O)O)C(=O)O)cc1` (centres undefined), the “activity, negative = inhibition” value is 12.7%. Still for that read-out and setting: as for `Cc1ccc(-n2ccnc2SCC(=O)N(CC(C)C)C2CCS(=O)(=O)C2)c(C)c1` (centres undefined), the figure is -2.42%.
